{"source": "PubChem BioAssay AID2158", "about": "(National Center for Advancing Translational Sciences (NCATS), 2009)", "note": "Records with an inconclusive call do not appear. Active and inactive are the calls of the source. Calls come from the whole dose curve; as a rule, active = well fitted inhibition curve with a large enough effect; inconclusive = small, poorly fitted or top-dose-only effect; inactive = no such curve, though single readings can be large or run the other way. Potency is the fitted concentration of half-maximal effect."}
{"target": "Cruzipain (Trypanosoma cruzi) (UniProt P25779)", "sequence (P25779 123-467 limits assumed)": "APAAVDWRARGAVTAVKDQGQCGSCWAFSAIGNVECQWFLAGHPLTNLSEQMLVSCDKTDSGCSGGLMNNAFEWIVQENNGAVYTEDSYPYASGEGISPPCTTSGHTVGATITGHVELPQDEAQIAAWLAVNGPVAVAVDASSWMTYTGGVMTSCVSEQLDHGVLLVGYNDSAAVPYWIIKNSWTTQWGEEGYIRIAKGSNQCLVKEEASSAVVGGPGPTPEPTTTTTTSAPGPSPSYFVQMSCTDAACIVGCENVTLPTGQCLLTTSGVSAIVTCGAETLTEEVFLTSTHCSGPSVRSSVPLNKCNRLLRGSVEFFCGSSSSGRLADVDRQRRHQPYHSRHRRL", "experiment": "Confirmation qHTS Assay for Inhibitors of Cruzain; note: nearly all actives have a fitted effect of over 40% in size;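 for activity change, negative = inhibition: plate controls were uninhibited enzyme control for no effect and buffer wells lacking enzyme for full effect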", "details": "purified cruzain, Z-FR-AMC fluorescence, 0.01% Triton", "description": "Cruzain is a cysteine protease from the tropical parasite Trypanosoma cruzi. This assay protocol is a follow-up and confirmation of related AID 1478 (qHTS Assay for Promiscuous and Specific Inhibitors of Cruzain -- with detergent). Cruzain was assayed by the use of fluorogenic coumarin-based substrate Z-FR-AMC: proteolytic cleavage releases AMC, whose fluorescence is measured at 360 nm excitation and 450 nm emission. Purified cruzain was supplied by the labs of Prof. James McKerrow and Brian Shoichet, UC San Francisco. This assay had 0.01% Triton X-100 concentration. See following references for additional details: Jadhav A, et al. J Med Chem. 2010 Jan 14;53(1):37-51. Mott BT, et al. J Med Chem. 2010 Jan 14;53(1):52-60. Assay Provider: Shoichet, Brian; University of California, San Fancisco Screening Center PI: Austin, C.P. Screening Center: NIH Chemical Genomics Center [NCGC]\nBuffer: 100 mM Sodium Acetate, pH 5.5, 5 mM DTT, Triton X-100 concentration: 0.01%. Reagents/Controls: Buffer in columns 3 and 4 as negative control (no enzyme). Substrate solution: 2 uM final concentration of Z-FR-AMC (catalog number I-1160, Bachem) dispensed throughout the plate. Enzyme: 1.5 nM Cruzain final concentration in columns 1, 2, 5-48. Column 1 is neutral (100% activity). Column 2 contained titration of covalent inhibitor K11777, starting concentration 1 mM, then 1:2 dilution in duplicate). Assay Steps: Three uL of enzyme or buffer were dispensed to 1536-well Greiner black solid bottom plates. Compounds and controls (23 nL) were transferred via Kalypsys PinTool. The plates were incubated for 15 min at room temperature, and then 1 uL of substrate solution was added to start the reaction. The plates were immediately transferred to and read 4 times every 30 seconds for 2 min on ViewLux High-throughput CCD imager (Perkin-Elmer) using 360 nm excitation and 450 nm emission fluorescence protocol. The fluorescence intensity difference between the third and the first time points (time lapse of 60 seconds) was used to compute reaction progress."}
{"smiles": "CCn1nc(-c2ccccc2)nc2c(=O)n(C)c(=O)nc1-2", "Potency": "3980 nM (active)"}
{"smiles": "Cc1nc2c(=O)n(C)c(=O)nc-2n(C)n1", "Potency": "2000 nM (active)"}
{"smiles": "CCc1ccccc1NC(=O)CSc1nnc([C@@H](N)Cc2c[nH]c3ccccc23)o1", "activity change, negative = inhibition": "-73.4% (inactive)"}
{"smiles": "N#CC(C#N)=NNc1cccc(Cl)c1", "Potency": "15800 nM (active)"}
{"smiles": "CC(C)OC(=O)c1c(N)n(Cc2ccco2)c2nc3ccccc3nc12", "activity change, negative = inhibition": "-8.08% (inactive)"}
{"smiles": "Cc1ccc(S(=O)(=O)N[C@@H](CCCCN)C(=O)CCl)cc1", "Potency": "282 nM (active)"}
{"smiles": "Cn1ncnc2c(=O)n(C)c(=O)nc1-2", "Potency": "2240 nM (active)"}
{"smiles": "O=C(Nc1nc(-c2ccccc2)c(-c2ccccc2)s1)c1ccc(S(=O)(=O)N(CCCl)CCCl)cc1", "activity change, negative = inhibition": "-8.01% (inactive)"}
{"smiles": "Cn1nc(-c2ccccc2)nc2c(=O)n(C)c(=O)nc1-2", "Potency": "1410 nM (active)"}
{"smiles": "Cc1ccc(-c2nc3c(=O)n(C)c(=O)nc-3n(C)n2)cc1", "Potency": "1410 nM (active)"}
{"smiles": "NC(=O)CSc1nnc([C@@H](N)Cc2c[nH]c3ccccc23)o1", "Potency": "15800 nM (active)"}
